Assay [1] addresses Paired box protein Pax-6 (Homo sapiens) (UniProt P26367). Briefly: ATG_Pax6_CIS: Attagene CIS-FACTORIAL HepG2 Assay for human Paired Box 6 (PAX6) (AID 2282956). The following applies: HepG2 CIS-FACTORIAL PAX6 reporter transcription, RNA readout; actives raise or lower the signal. A digest of the protocol:
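Transient MRTU transfection of HepG2 → compound exposure 24 h → TriZol RNA, oligo(dT) RT → PCR, 6-FAM primer extension, HpaI cut → capillary electrophoresis; activity fitted both directions against DMSO.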

The nature of assay [2]: ATG_PXRE_CIS: Attagene CIS-FACTORIAL HepG2 Assay for human Pregnane X Receptor Element (PXRE) (AID 2282957). The following applies: HepG2 Attagene CIS-FACTORIAL PXRE reporter, mRNA; actives raise or lower the signal. A digest of the protocol:
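Multiplexed cis-reporter assay in transiently transfected human HepG2 cells; 24 h chemical exposure. Reporter transcripts quantified by RT-PCR with fluorescent labeling and capillary electrophoresis.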

A short description of assay [3]: ATG_PPRE_CIS: Attagene CIS-FACTORIAL HepG2 Assay for human Peroxisome Proliferator-activated Response Element (PPRE) (AID 2282958). Particulars: HepG2 PPRE cis-element reporter, Attagene transcription factor profiling; actives raise or lower the signal. The method in brief:
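Cells are first transfected transiently with the multiplexed reporter library, then dosed for 24 h. Total RNA is reverse-transcribed, amplified, fluorescently end-labeled and HpaI-cut before capillary electrophoresis; activity is fitted bidirectionally against DMSO controls.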

Assay [4] can be described thus: ATG_Sox_CIS: Attagene CIS-FACTORIAL HepG2 Assay for human SRY-box transcription factor (SOX) (AID 2282960). Particulars: HepG2 Attagene cis-factorial SOX reporter, mRNA; actives raise or lower the signal. The method in brief: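 Transient MRTU transfection of HepG2; 24 h compound incubation; TriZol RNA, oligo(dT) RT, PCR, 6-FAM primer extension, HpaI cut, CE. Bidirectional fit, DMSO = baseline.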

The target in assay [5] is Transcription factor Sp1 (Homo sapiens) (UniProt P08047). Briefly: ATG_Sp1_CIS: Attagene CIS-FACTORIAL HepG2 Assay for human Specificity Protein 1 (Sp1) (AID 2282961). Particulars: HepG2 Sp1 cis-reporter transcription, actives raise or lower the signal. A digest of the protocol:
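Endogenous Sp1 activity was gauged in human liver HepG2 cells bearing transfected reporter units under a cis-regulating promoter. After 24 h dosing, reporter mRNA was quantified by RT-PCR with capillary electrophoresis, and activity fitted bidirectionally versus DMSO.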

In assay [6] the target is Signal transducer and activator of transcription 3 (Homo sapiens) (UniProt P40763). Briefly: ATG_STAT3_CIS: Attagene CIS-FACTORIAL HepG2 Assay for human Signal Transducer and Activator of Transcription 3 (STAT3) (AID 2282963). Particulars: HepG2, Attagene cis-factorial STAT3 reporter transcription; actives raise or lower the signal. The method in brief: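 After a 24 h compound incubation, total RNA from MRTU-transfected HepG2 cells was converted to cDNA and reporter sequences PCR-amplified, labelled and profiled by capillary electrophoresis. Gain and loss of signal were referenced to DMSO.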
Sequence of Signal transducer and activator of transcription 3 (Homo sapiens) (P40763 whole entry, looked up): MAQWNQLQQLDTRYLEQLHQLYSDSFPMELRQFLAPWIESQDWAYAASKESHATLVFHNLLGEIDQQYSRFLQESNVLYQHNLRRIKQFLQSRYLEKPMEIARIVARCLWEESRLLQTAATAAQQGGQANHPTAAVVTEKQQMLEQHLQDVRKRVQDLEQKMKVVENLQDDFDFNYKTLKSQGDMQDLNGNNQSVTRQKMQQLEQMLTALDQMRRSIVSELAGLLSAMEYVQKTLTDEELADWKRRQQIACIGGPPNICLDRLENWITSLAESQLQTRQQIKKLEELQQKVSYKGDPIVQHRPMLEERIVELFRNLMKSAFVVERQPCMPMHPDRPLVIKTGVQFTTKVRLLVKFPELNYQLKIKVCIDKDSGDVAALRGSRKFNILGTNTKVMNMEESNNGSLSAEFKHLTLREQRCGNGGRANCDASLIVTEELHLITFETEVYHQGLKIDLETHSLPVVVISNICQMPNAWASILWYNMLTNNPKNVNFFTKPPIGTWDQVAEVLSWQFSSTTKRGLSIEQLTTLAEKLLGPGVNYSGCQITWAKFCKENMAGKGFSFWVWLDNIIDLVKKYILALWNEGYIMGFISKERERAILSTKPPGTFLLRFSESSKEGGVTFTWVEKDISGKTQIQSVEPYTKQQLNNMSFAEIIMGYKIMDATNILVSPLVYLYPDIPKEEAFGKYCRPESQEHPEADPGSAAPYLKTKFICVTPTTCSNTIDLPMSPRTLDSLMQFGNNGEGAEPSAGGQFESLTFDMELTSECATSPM

Assay [7] in a line: ATG_TA_CIS: Attagene CIS-FACTORIAL HepG2 Assay for human TA Basal Promoter (AID 2282964). Particulars: HepG2 Attagene CIS-factorial TA basal promoter reporter; actives raise or lower the signal. The method in brief:
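Steps: transfect HepG2 with MRTUs; dose 24 h; isolate RNA, DNase-treat, reverse-transcribe; PCR and FAM-label reporter cDNA; digest with HpaI 2h at 37 C; run capillary electrophoresis. Activity fitted both directions against DMSO.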

The nature of assay [8]: ATG_TCF_b_cat_CIS: Attagene CIS-FACTORIAL HepG2 Assay for human T-Cell-Factor with beta-catenin (TCF/b-cat) (AID 2282965). The following applies: HepG2 TCF/beta-catenin cis-reporter transcription, actives raise or lower the signal. The method in brief:
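Measured: reporter mRNA in HepG2 transiently transfected with cis-promoter reporter units, 24 h after chemical addition. Fitting was bidirectional, DMSO as negative control.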

Assay [9] can be described thus: ATG_TAL_CIS: Attagene CIS-FACTORIAL HepG2 Assay for human TAL Basal Promoter (AID 2282966).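 Also: background control endpoint measuring basal TAL promoter reporter mRNA not a specific factor.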 The following applies: HepG2 Attagene cis-factorial TAL promoter reporter; actives raise or lower the signal. A digest of the protocol:
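Steps: transfect HepG2 with multiple reporter transcription units; dose 24 h; isolate RNA, reverse-transcribe, PCR-amplify, label with 6-FAM, digest with HpaI; resolve by capillary electrophoresis. Bidirectional fitting against DMSO baseline.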

Assay [10] in a line: ATG_VDRE_CIS: Attagene CIS-FACTORIAL HepG2 Assay for human Vitamin D Receptor Element (VDRE) (AID 2282968). The following applies: HepG2 VDRE cis-reporter transcription, actives raise or lower the signal. The method in brief: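 In transiently transfected HepG2 liver cells, gain or loss of reporter mRNA after 24 h exposure is scored relative to DMSO, using fluorescence detection by capillary electrophoresis of RT-PCR products.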

Assay [11] deals with X-box-binding protein 1 (Homo sapiens) (UniProt P17861). Briefly: ATG_Xbp1_CIS: Attagene CIS-FACTORIAL HepG2 Assay for human X-box Binding Protein 1 (XBP1) (AID 2282972). Particulars: HepG2 XBP1 cis-element reporter, Attagene multiplex; actives raise or lower the signal. The method in brief:
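HepG2, transient MRTU transfection (cis-promoter driven), 24 h compound exposure. Total RNA → oligo(dT) RT → PCR → 6-FAM labeling → HpaI cut → CE. Bidirectional fit vs DMSO.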

The nature of assay [12]: ATG_SREBP_CIS: Attagene CIS-FACTORIAL HepG2 Assay for human Sterol Regulatory Element Binding (SREBP) (AID 2282962). Particulars: HepG2 Attagene cis-factorial SREBP reporter, mRNA; actives raise or lower the signal. The method in brief: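 Transfected HepG2 (cis-regulated reporter library, endogenous TFs) → compound 24 h → total RNA → oligo(dT) RT → reporter-specific PCR → FAM primer extension, HpaI cut → CE fluorescence. Fit bidirectional vs DMSO.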

The nature of assay [13]: ATG_TGFb_CIS: Attagene CIS-FACTORIAL HepG2 Assay for human Transforming Growth Factor (TGF) (AID 2282967). Particulars: HepG2 Attagene CIS TGFb reporter, mRNA transcription; actives raise or lower the signal. The method in brief:
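Cells were dosed for 24 hours, after which total RNA was reverse-transcribed and reporter sequences amplified, labeled and sized by capillary electrophoresis. Activity was fitted in both directions against DMSO.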

Assay [14] in a line: ATG_M_19_TRANS: Attagene TRANS-FACTORIAL HepG2 Assay for M19 Transcription Factor (Internal Marker) (AID 2282974; active = hit-call score of the fitted dose curve at least 0.9, where 1 is the maximum). Particulars: HepG2 Attagene TRANS-FACTORIAL M19 internal marker reporter. The method in brief:
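Cells: human HepG2, transiently transfected with multiplexed reporter transcription units. Exposure: 24 h. Detection: RT-PCR of reporter mRNA with capillary electrophoresis. Analysis: gain-of-signal vs DMSO.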

In assay [15] the target is Nuclear receptor subfamily 1 group I member 3 (Homo sapiens) (UniProt Q14994). As to the kind of experiment: ATG_CAR_TRANS: Attagene TRANS-FACTORIAL HepG2 Assay for human Constitutive Androstane Receptor (CAR) (AID 2282969; active = hit-call score of the fitted dose curve at least 0.9, where 1 is the maximum;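 also: activators raise reporter mRNA above DMSO so AC50 marks induction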). The following applies: HepG2 Attagene TRANS-FACTORIAL CAR reporter. The method in brief:
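Readout is reporter mRNA induction, quantified by fluorescent primer extension and capillary electrophoresis after RT-PCR. Cells were HepG2 transiently carrying chimeric NR-Gal4 constructs with GAL4-UAS reporters, treated for 24 h; activity scored upward from DMSO.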

Assay [16] concerns the target Steroid hormone receptor ERR1 (Homo sapiens) (UniProt P11474). Briefly: ATG_ERRa_TRANS: Attagene TRANS-FACTORIAL HepG2 Assay for human Estrogen-Related Receptor alpha (ERRa) (AID 2282971; active = hit-call score of the fitted dose curve at least 0.9, where 1 is the maximum). The following applies: HepG2 Attagene TRANS reporter, ERRa transactivation. A digest of the protocol:
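Signal gain relative to DMSO for an ERRa-Gal4 chimeric receptor, read as reporter mRNA by RT-PCR/capillary electrophoresis. Human HepG2 liver cells, transient multiplex reporter transfection, 24 h chemical exposure.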

A short description of assay [17]: ATG_GAL4_TRANS: Attagene TRANS-FACTORIAL HepG2 Assay for GAL4 (Internal Marker) (AID 2282976; active = hit-call score of the fitted dose curve at least 0.9, where 1 is the maximum). The following applies: HepG2 Attagene TRANS GAL4 internal marker reporter. A digest of the protocol: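 Liver HepG2 line bearing multiplexed GAL4-UAS reporter constructs; 24 h chemical treatment. Transcripts were quantified as fluorescent fragments on capillary electrophoresis after RT-PCR and HpaI cut, with activity fitted upward from DMSO.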

In assay [18] the target is Estrogen-related receptor gamma (Homo sapiens) (UniProt P62508). As to the kind of experiment: ATG_ERRg_TRANS: Attagene TRANS-FACTORIAL HepG2 Assay for human Estrogen-Related Receptor gamma (ERRg) (AID 2282977; active = hit-call score of the fitted dose curve at least 0.9, where 1 is the maximum;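 also: hits increase reporter signal over DMSO so potencies reflect activators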). Particulars: HepG2 Attagene TRANS reporter, ERRg transactivation. A digest of the protocol:
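Transient HepG2 transfectants, 24 h compound exposure, GAL4-UAS reporter mRNA by RT-PCR/6-FAM labelling/capillary electrophoresis; positive direction vs DMSO.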

The target of assay [19] is Estrogen receptor (Homo sapiens) (UniProt P03372). As to the kind of experiment: ATG_ERa_TRANS: Attagene TRANS-FACTORIAL HepG2 Assay for human Estrogen Receptor alpha (ERa) (AID 2282970; active = hit-call score of the fitted dose curve at least 0.9, where 1 is the maximum). The following applies: HepG2 Attagene TRANS ERa GAL4 reporter, mRNA. The method in brief:
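Multiplexed cell-based reporter format in HepG2: chimeric ERa-Gal4 protein drives GAL4-UAS reporter transcription. Fluorescent reporter mRNA quantified by capillary electrophoresis 24 hours after dosing; endpoint fitted as signal gain against DMSO.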

Records with an inconclusive call do not appear. Activity calls are given as the source filed them. The calls were made as follows, unless noted: active = hit-call score of the fitted dose curve at least 0.9, where 1 is the maximum; inactive = score below 0.9.

This is an account of results in PubChem BioAssay (EPA / NIEHS).

Sequence of Transcription factor Sp1 (Homo sapiens) (P08047 whole entry, looked up): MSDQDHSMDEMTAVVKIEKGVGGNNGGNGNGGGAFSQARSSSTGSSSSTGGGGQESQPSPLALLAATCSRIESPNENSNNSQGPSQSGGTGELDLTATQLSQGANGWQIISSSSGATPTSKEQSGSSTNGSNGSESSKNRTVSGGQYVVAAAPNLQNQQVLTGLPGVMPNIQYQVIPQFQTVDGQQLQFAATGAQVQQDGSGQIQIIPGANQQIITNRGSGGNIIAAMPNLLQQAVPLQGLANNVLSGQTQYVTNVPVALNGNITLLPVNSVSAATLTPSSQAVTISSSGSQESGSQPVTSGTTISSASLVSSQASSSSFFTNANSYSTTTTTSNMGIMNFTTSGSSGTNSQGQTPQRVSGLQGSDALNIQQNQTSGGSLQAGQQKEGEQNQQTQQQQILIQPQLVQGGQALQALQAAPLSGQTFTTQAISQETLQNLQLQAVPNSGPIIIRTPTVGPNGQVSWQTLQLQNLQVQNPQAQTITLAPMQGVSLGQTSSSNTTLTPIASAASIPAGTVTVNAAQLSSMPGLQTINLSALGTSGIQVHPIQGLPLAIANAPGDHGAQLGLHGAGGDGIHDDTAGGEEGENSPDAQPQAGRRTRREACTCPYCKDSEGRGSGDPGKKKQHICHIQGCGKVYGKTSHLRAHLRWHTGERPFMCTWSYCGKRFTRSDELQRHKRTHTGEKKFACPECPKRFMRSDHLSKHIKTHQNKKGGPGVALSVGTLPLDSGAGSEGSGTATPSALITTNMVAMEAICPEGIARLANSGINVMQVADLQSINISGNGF
Sequence of Paired box protein Pax-6 (Homo sapiens) (P26367 whole entry, looked up): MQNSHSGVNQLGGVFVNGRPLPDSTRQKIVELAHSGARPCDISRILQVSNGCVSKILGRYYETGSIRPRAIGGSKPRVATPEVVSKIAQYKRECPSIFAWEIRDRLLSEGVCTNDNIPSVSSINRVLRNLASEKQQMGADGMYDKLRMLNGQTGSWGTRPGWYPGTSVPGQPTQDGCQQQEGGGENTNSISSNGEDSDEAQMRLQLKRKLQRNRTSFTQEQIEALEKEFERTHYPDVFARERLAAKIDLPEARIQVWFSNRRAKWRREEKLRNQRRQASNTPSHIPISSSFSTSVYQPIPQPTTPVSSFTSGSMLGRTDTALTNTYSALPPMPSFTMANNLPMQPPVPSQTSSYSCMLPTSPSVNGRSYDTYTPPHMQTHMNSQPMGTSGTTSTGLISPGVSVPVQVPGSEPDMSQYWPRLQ
Sequence of X-box-binding protein 1 (Homo sapiens) (P17861 whole entry, looked up): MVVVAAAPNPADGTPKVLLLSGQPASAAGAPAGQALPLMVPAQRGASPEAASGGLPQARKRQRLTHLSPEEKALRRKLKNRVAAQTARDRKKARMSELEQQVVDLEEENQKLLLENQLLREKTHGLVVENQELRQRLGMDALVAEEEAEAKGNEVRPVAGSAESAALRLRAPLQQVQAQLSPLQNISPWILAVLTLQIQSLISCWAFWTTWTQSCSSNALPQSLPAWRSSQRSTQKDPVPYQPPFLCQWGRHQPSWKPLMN
Sequence of Nuclear receptor subfamily 1 group I member 3 (Homo sapiens) (Q14994 whole entry, looked up, the tested form may be a part): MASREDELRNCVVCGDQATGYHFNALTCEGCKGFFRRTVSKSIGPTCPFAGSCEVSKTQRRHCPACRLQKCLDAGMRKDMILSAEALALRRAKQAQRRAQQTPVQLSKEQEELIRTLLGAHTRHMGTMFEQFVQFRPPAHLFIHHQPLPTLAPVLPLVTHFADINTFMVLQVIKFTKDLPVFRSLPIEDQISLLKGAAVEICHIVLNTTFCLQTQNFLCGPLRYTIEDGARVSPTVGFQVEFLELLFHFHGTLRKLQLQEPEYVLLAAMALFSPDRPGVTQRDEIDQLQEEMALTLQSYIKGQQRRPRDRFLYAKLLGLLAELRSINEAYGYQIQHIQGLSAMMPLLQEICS
Sequence of Estrogen receptor (Homo sapiens) (P03372 whole entry, looked up, the tested form may be a part): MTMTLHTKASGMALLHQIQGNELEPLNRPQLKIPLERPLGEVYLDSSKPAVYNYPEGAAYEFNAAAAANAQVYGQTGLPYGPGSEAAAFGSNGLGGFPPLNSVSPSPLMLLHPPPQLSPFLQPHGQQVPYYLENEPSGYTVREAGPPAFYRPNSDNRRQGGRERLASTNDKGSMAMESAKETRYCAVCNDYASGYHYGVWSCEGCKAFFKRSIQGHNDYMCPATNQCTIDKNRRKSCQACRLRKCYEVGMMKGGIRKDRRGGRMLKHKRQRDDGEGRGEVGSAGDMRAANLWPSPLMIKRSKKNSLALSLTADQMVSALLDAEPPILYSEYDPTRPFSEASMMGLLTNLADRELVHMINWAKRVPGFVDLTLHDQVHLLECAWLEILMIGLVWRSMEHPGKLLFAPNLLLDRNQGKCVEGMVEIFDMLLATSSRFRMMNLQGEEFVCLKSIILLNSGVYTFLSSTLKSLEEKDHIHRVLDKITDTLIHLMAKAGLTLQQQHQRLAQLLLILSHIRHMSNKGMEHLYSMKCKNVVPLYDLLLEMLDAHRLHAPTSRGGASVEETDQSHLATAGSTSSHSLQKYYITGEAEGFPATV
Sequence of Steroid hormone receptor ERR1 (Homo sapiens) (P11474 whole entry, looked up, the tested form may be a part): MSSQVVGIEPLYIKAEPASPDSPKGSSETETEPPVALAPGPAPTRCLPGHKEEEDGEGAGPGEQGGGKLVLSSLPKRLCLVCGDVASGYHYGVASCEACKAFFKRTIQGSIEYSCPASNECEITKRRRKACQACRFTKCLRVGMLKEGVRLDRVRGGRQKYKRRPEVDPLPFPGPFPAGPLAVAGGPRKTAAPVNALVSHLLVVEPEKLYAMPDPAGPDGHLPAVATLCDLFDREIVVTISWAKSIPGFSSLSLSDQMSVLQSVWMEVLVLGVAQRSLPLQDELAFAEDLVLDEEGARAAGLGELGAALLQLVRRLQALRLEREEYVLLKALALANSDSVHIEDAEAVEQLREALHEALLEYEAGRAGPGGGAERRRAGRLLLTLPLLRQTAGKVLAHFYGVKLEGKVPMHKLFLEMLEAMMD
Sequence of Estrogen-related receptor gamma (Homo sapiens) (P62508 whole entry, looked up, the tested form may be a part): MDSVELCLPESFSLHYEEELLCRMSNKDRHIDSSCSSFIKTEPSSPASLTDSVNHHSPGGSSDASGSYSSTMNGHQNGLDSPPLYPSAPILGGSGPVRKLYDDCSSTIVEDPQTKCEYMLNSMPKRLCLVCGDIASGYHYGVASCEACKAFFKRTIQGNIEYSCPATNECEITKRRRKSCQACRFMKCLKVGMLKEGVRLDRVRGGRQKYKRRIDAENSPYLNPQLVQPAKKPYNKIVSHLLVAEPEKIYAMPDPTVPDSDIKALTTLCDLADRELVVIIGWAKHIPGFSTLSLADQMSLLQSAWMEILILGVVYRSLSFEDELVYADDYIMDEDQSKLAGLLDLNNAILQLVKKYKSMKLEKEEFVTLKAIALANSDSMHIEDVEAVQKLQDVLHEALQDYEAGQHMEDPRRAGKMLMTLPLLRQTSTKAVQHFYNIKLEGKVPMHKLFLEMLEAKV

With `Nc1ccc(S(=O)(=O)O)c(N)c1`, the compound was classed as inactive in [1], in [2], in assay [3], in assay [4], in assay [5] and in [6]. Also, the compound was classed as inactive in assay [7], in assay [8], in assay [9], in assay [10] and in [11].
Turning to `CCC(C)(O)CCC=C(C)C` (centres undefined), the result in [1], in [2], in assay [3], in assay [4], in assay [5] and in assay [12] was inactive. Moreover, the call in assay [6], in assay [7], in assay [8], in assay [9], in assay [13] and in assay [11] was inactive. For the same compound, the compound was called inactive in assay [14].
What is called AC50 is the concentration at which the activity in the assay is half-maximal. Take `Nc1nc2ccc([N+](=O)[O-])cc2s1`: the call in assay [1], in assay [4], in assay [5], in assay [12], in [6] and in assay [7] was inactive. Moreover, the result in assay [8], in [9], in [13], in assay [10], in [11] and in assay [14] was inactive. For the same compound, the concentration at half-maximal activity (AC50) in assay [2] is 19.8 µM (active); in assay [3] it was 45.6 µM (active).
In the case of `Nc1cc([N+](=O)[O-])ccc1O`, the compound was called inactive in assay [1], in [2], in [3], in assay [4], in [5] and in assay [12]. Besides, the compound was called inactive in assay [6], in [7], in [8], in [9], in assay [13] and in [15]. Moreover, the result in [16], in assay [11], in assay [14], in assay [17] and in assay [18] was inactive.
With `CCN(CC)c1ccc2c(-c3ccccc3C(=O)O)c3ccc(=[N+](CC)CC)cc-3oc2c1`, the AC50 in assay [1] is 149 µM (active); in assay [2], 0.882 µM (active); in [12], 26.9 µM (active); in [8], 30.8 µM (active); in [10] it was 33.5 µM (active); in [11], 100 µM (active). For the same compound, the result in assay [3], in assay [4], in assay [5], in assay [6], in assay [7] and in [9] was inactive. For the same compound, the compound was classed as inactive in assay [13] and in [17].
For the compound `CC(=O)[O][Al][O]C(C)=O`, the result in [1], in assay [3], in [4], in assay [5], in [12] and in assay [6] was inactive. Moreover, the result in assay [8], in assay [9], in [13], in assay [10], in assay [11] and in assay [17] was inactive. In addition, the half-maximal activity concentration (AC50) in assay [2] is 6.49 µM (active).
Turning to `O=C(O)COCCN1CCN(C(c2ccccc2)c2ccc(Cl)cc2)CC1` (centres undefined), the compound was called inactive in assay [1], in assay [2], in [3], in assay [4], in [12] and in assay [6]. In addition, the result in assay [7], in assay [8], in assay [9], in [13], in assay [10] and in [15] was inactive. In addition, the outcome in assay [19], in assay [11], in assay [14] and in [17] was inactive.
As to `O=c1cc(-c2ccccc2)oc2cc(O)cc(O)c12`, the result in assay [1], in [2], in assay [5], in [12], in [6] and in assay [7] was inactive. Besides, the compound was called inactive in assay [8], in assay [9], in assay [13], in [10], in assay [11] and in assay [14]. In assay [3], the AC50 is 4.28 µM (active).
As to `NCCCN1CCOCC1`, the outcome in assay [1], in [2], in [3], in [4], in [5] and in [12] was inactive. Also, the call in [6], in assay [7], in assay [8], in assay [9], in [13] and in assay [10] was inactive. Further, the compound was called inactive in assay [11].
